# Measurements as given in PMC7862700, “An all-to-all approach to the identification of sequence-specific readers for epigenetic DNA modifications on cytosine”.
# What was measured:
# Experiment in all cases: DAPPL (digital affinity profiling via proximity ligation, sequencing); 10 mM Tris-HCl pH 7.5, 50 mM NaCl, 1 mM DTT, 4% glycerol, room temperature, 30 min; GST-TFs on glutathione beads, 16-mer random dsDNA library, 0.1% formaldehyde crosslink after washing; high values mean tight binding
# [1] = target: T1, FLI1 (Homo sapiens, UniProt Q01543 1-452); details: protein: recombinant; tags: N-terminal GST; dsDNA, one strand shown
# T1 sequence: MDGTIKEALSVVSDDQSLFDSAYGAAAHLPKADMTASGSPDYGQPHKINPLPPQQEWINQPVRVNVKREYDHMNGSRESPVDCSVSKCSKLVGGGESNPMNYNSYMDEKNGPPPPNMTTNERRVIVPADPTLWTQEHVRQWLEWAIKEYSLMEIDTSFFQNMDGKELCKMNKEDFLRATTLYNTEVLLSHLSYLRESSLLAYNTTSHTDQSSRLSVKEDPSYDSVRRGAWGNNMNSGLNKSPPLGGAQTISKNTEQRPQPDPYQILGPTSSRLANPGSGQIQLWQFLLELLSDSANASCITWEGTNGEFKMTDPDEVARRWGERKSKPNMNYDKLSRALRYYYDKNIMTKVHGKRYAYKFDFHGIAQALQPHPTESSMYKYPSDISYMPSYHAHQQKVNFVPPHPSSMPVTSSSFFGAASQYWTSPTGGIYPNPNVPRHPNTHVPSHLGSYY
# Procedure, shortened: (§1)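 Sequencing on an Illumina NextSeq500 followed washing, crosslinking with 0.1% formaldehyde, proximity ligation (BsaI/T4 ligase, 1 h, 37 °C) and PCR amplification of pools that had been incubated for 30 min at room temperature with 200 nmole of a random double-stranded 16-mer DNA library in Tris/NaCl/DTT/glycerol buffer. Each pool held DNA-barcoded human transcription factors, expressed in yeast as GST fusions and captured on glutathione beads, plus a tag-only sample. Binding signal is a hexamer's read frequency for a factor divided by its frequency in the tag-only sample.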
# [2] = target: T2, ELK1 (Homo sapiens, UniProt P19419 1-428); details: protein: recombinant; tags: N-terminal GST; dsDNA, one strand shown
# T2 sequence: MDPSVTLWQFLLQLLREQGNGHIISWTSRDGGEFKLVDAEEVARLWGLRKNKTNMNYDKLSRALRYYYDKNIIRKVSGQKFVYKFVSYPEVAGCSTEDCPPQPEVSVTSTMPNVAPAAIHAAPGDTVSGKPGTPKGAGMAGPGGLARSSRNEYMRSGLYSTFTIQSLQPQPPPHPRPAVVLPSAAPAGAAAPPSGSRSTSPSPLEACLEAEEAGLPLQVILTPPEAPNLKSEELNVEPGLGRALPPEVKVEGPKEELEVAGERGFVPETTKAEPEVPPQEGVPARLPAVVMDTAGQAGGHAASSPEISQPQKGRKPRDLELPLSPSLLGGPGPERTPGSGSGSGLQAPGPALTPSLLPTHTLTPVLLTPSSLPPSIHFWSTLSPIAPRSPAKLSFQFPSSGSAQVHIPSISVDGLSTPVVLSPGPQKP
# Procedure, shortened: as §1
# [3] = target: T3, GABPA (Homo sapiens, UniProt Q06546 1-454); details: protein: recombinant; tags: N-terminal GST; dsDNA, one strand shown
# T3 sequence: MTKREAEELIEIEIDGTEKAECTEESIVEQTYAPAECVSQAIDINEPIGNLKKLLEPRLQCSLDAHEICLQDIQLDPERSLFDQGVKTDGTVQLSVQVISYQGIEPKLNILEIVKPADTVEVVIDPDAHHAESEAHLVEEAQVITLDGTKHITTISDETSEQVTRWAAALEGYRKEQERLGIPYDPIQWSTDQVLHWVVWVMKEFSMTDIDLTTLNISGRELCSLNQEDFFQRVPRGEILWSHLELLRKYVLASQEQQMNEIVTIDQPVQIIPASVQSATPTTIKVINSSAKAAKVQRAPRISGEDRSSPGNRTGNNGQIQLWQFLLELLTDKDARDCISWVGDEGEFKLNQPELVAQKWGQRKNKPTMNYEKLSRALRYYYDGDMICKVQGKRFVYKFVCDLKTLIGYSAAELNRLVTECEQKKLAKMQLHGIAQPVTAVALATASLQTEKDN
# Procedure, shortened: as §1
# [4] = target: T4, ERG (Homo sapiens, UniProt P11308 1-479); details: protein: recombinant; tags: N-terminal GST; dsDNA, one strand shown
# T4 sequence: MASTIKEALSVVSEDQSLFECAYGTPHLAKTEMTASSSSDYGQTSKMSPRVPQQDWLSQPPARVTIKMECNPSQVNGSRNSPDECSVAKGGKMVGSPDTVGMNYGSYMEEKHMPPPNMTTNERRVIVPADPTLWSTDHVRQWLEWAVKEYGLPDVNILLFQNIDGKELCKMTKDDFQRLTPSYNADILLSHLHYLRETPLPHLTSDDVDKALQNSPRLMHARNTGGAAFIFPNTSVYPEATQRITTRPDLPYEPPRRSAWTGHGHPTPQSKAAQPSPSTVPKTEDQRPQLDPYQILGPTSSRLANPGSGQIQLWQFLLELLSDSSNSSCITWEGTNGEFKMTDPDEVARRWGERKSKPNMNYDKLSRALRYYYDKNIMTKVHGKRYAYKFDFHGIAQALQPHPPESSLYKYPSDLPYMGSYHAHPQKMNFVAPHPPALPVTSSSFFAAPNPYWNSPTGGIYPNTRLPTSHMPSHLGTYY
# Procedure, shortened: as §1
# [5] = target: ELF1 (Homo sapiens, UniProt P32519 1-619); details: protein: recombinant; tags: N-terminal GST; dsDNA, one strand shown
# Procedure, shortened: as §1
# [6] = target: T5, EHF (Homo sapiens, UniProt Q9NZC4 1-300); details: protein: recombinant; tags: N-terminal GST; dsDNA, one strand shown
# T5 sequence: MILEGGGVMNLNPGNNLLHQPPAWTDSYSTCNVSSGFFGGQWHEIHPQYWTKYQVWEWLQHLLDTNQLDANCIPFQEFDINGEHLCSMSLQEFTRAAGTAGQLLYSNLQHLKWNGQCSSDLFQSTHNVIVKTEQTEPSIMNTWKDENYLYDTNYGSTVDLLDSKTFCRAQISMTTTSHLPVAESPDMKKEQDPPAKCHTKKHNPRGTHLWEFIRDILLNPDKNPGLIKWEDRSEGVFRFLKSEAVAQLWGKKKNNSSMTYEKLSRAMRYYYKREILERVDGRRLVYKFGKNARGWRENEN
# Procedure, shortened: as §1
# [7] = target: SPI1 (Homo sapiens, UniProt P17947 1-270); details: protein: recombinant; tags: N-terminal GST; dsDNA, one strand shown
# Procedure, shortened: as §1
# [8] = target: SPIB (Homo sapiens, UniProt Q01892 1-262); details: protein: recombinant; tags: N-terminal GST; dsDNA, one strand shown
# Procedure, shortened: as §1
# [9] = target: T6, ELK3 (Homo sapiens, UniProt P41970 1-407); details: protein: recombinant; tags: N-terminal GST; dsDNA, one strand shown
# T6 sequence: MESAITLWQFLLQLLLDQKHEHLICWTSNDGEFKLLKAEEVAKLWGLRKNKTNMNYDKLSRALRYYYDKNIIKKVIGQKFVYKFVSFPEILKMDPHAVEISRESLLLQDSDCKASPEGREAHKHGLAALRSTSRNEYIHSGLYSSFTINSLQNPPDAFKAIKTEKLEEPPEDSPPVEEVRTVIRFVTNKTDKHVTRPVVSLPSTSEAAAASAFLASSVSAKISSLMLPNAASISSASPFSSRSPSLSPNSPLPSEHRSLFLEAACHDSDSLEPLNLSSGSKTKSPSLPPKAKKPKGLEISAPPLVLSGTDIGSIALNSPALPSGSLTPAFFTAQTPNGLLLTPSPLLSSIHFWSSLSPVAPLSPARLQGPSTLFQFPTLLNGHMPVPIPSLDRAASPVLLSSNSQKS
# Procedure, shortened: as §1
# [10] = target: T7, FEV (Homo sapiens, UniProt Q99581 1-238); details: protein: recombinant; tags: N-terminal GST; dsDNA, one strand shown
# T7 sequence: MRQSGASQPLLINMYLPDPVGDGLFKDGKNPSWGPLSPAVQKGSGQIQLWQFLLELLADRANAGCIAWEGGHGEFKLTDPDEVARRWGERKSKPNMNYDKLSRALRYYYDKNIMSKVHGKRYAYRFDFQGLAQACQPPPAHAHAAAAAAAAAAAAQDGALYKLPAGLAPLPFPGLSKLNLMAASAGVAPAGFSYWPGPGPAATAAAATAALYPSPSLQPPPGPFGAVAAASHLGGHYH
# Procedure, shortened: as §1
# [11] = target: ETV5 (Homo sapiens, UniProt P41161 1-510); details: protein: recombinant; tags: N-terminal GST; dsDNA, one strand shown
# Procedure, shortened: as §1
# [12] = target: HSF1 (Homo sapiens, UniProt Q00613 1-529); details: protein: recombinant; tags: N-terminal GST; chain copies: 3; dsDNA, one strand shown
# Procedure, shortened: as §1
# [13] = target: T8, SPIC (Homo sapiens, UniProt Q8N5J4 1-248); details: protein: recombinant; tags: N-terminal GST; dsDNA, one strand shown
# T8 sequence: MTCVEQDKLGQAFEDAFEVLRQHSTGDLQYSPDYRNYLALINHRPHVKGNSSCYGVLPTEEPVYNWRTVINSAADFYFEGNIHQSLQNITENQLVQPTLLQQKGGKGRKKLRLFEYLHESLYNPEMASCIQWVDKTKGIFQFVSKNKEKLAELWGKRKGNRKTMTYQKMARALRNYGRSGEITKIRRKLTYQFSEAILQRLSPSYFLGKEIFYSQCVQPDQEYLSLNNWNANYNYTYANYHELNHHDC
# Procedure, shortened: as §1
# [14] = target: ELF4 (Homo sapiens, UniProt Q99607 1-663); details: protein: recombinant; tags: N-terminal GST; dsDNA, one strand shown
# Procedure, shortened: as §1
# [15] = target: T9, ELK4 (Homo sapiens, UniProt P28324-2 1-405); details: protein: recombinant; tags: N-terminal GST; dsDNA, one strand shown
# T9 sequence: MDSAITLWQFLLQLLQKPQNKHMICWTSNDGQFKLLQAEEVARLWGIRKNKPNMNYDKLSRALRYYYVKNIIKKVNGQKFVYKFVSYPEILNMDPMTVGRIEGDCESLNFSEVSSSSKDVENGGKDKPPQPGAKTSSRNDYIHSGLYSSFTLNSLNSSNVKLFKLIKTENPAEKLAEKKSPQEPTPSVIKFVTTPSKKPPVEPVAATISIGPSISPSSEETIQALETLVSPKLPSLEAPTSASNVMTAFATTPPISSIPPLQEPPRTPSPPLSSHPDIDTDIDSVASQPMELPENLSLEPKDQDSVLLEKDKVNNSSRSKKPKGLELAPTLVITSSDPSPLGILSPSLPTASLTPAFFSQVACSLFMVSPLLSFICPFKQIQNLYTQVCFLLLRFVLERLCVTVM
# Procedure, shortened: as §1
# [16] = target: T10, ETV2 (Homo sapiens, UniProt O00321 1-342); details: protein: recombinant; tags: N-terminal GST; dsDNA, one strand shown
# T10 sequence: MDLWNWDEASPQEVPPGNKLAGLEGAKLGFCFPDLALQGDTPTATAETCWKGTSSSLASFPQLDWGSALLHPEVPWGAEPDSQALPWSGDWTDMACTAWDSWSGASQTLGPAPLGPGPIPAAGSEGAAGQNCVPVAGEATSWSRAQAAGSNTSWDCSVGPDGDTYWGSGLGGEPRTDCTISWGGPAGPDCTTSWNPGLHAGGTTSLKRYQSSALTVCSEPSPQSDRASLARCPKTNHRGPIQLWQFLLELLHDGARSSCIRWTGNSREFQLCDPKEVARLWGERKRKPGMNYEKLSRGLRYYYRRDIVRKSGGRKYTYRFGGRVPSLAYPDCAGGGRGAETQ
# Procedure, shortened: as §1
# [17] = target: T11, ELF3 (Homo sapiens, UniProt P78545 1-371); details: protein: recombinant; tags: N-terminal GST; dsDNA, one strand shown
# T11 sequence: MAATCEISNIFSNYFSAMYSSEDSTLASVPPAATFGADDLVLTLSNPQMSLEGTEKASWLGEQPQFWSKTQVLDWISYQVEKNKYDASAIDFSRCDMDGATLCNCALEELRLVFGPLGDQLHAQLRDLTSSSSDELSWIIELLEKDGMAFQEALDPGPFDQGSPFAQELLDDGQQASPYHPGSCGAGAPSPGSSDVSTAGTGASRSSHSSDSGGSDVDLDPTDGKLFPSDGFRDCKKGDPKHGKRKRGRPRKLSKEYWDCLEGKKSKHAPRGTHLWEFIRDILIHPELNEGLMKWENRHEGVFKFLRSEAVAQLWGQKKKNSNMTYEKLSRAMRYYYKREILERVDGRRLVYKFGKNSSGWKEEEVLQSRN
# Procedure, shortened: as §1
# [18] = target: CRX (Homo sapiens, UniProt O43186 1-299); details: protein: recombinant; tags: N-terminal GST; dsDNA, one strand shown
# Procedure, shortened: as §1
# [19] = target: ETV1 (Homo sapiens, UniProt P50549 1-477); details: protein: recombinant; tags: N-terminal GST; dsDNA, one strand shown
# Procedure, shortened: as §1
# ELF1, sequence (P32519 whole entry): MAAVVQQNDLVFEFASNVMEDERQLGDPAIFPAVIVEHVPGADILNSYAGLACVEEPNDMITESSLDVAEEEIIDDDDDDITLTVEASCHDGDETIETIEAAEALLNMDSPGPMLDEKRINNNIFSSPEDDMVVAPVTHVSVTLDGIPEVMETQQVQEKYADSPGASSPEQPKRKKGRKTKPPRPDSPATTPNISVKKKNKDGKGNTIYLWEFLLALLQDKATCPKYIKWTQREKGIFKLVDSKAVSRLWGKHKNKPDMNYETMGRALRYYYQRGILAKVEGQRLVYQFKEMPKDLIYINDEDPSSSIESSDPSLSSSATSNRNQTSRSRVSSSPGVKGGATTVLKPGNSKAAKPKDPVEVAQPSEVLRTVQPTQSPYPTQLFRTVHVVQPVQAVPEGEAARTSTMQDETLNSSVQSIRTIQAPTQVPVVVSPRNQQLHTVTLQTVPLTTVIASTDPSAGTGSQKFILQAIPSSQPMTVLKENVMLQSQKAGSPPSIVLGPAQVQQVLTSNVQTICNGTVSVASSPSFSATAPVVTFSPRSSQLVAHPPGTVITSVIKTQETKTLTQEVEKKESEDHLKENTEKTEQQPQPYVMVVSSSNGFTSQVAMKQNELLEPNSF
# CRX, sequence (O43186 whole entry): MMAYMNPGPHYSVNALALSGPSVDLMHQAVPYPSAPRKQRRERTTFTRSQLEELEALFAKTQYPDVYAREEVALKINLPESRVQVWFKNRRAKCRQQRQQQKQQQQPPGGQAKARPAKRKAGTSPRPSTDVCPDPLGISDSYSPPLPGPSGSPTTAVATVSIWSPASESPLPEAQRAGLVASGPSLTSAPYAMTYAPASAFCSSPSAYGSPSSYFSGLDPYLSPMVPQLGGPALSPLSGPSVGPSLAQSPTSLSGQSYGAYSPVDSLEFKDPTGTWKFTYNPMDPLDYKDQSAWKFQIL
# ELF4, sequence (Q99607 whole entry): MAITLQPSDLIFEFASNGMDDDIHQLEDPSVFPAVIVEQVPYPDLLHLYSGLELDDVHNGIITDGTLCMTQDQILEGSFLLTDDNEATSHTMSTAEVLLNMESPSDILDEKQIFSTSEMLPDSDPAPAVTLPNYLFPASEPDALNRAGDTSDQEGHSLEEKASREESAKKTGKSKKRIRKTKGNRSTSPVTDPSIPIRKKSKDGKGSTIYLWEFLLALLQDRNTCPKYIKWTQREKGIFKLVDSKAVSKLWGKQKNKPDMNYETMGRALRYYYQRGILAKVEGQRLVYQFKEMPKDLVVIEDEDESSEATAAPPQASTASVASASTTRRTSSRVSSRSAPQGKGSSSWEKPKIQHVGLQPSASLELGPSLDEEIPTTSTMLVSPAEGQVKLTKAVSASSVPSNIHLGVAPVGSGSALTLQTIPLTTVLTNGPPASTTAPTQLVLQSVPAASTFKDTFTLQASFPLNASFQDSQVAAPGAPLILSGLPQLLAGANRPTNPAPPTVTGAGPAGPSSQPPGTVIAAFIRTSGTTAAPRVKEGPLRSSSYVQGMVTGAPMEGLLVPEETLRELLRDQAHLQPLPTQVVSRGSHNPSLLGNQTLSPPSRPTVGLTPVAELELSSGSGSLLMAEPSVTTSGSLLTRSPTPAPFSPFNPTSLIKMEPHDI
# ETV5, sequence (P41161 whole entry): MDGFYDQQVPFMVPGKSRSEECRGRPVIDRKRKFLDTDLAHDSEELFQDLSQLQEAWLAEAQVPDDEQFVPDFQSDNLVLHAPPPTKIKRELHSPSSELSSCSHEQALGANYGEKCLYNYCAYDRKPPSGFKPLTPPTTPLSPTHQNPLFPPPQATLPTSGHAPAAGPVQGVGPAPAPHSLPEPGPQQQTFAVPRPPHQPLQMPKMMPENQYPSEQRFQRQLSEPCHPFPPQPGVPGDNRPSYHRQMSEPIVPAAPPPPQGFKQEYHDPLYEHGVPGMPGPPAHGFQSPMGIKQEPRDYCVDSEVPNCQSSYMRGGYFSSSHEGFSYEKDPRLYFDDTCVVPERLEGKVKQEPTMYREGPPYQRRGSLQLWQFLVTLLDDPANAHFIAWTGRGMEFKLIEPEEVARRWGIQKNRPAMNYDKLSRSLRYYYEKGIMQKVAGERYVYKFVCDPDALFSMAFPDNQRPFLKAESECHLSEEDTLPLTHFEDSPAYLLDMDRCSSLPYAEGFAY
# HSF1, sequence (Q00613 whole entry): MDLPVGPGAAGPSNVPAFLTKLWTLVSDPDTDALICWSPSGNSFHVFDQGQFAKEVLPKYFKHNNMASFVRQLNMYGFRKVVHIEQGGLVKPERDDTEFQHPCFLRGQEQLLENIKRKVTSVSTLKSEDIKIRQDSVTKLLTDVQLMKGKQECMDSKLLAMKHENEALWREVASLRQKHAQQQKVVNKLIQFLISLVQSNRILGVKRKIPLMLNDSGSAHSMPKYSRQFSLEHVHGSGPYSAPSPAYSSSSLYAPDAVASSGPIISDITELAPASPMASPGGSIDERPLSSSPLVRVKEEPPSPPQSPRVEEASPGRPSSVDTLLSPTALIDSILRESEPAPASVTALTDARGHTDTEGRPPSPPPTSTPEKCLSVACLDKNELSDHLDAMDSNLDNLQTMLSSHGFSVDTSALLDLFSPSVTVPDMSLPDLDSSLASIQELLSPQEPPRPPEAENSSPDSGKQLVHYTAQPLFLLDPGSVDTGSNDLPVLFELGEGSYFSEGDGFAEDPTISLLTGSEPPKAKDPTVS
# SPIB, sequence (Q01892 whole entry): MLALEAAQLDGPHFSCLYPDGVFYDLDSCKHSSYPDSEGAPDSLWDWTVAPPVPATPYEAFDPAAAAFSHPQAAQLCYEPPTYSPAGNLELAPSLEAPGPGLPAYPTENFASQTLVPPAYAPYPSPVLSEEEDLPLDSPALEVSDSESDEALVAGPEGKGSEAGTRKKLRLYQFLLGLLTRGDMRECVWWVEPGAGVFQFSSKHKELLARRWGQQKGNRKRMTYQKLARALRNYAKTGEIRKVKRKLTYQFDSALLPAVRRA
# ETV1, sequence (P50549 whole entry): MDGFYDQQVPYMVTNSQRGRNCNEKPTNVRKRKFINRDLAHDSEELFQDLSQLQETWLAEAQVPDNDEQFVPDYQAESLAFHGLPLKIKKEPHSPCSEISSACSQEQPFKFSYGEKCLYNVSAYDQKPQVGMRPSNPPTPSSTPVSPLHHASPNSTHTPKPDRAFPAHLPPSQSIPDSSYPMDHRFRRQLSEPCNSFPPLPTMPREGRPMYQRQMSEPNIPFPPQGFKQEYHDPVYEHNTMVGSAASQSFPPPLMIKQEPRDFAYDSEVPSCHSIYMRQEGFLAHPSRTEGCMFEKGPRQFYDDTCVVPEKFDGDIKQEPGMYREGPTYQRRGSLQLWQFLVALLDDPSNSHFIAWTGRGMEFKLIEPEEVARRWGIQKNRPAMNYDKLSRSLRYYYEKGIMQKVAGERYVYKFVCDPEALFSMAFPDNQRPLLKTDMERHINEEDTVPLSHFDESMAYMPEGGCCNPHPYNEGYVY
sequence,measurement,setting,value
TCTCTC,binding signal,[1],"1.37 fold enrichment (6-mer frequency, TF over GST control)"
same,binding signal,[2],"1.27 fold enrichment (6-mer frequency, TF over GST control)"
same,binding signal,[3],"1.36 fold enrichment (6-mer frequency, TF over GST control)"
same,binding signal,[4],"1.22 fold enrichment (6-mer frequency, TF over GST control)"
same,binding signal,[5],"1.35 fold enrichment (6-mer frequency, TF over GST control)"
same,binding signal,[6],"1.36 fold enrichment (6-mer frequency, TF over GST control)"
same,binding signal,[7],"1.39 fold enrichment (6-mer frequency, TF over GST control)"
same,binding signal,[8],"1.31 fold enrichment (6-mer frequency, TF over GST control)"
same,binding signal,[9],"1.36 fold enrichment (6-mer frequency, TF over GST control)"
same,binding signal,[10],"1.21 fold enrichment (6-mer frequency, TF over GST control)"
same,binding signal,[11],"1.27 fold enrichment (6-mer frequency, TF over GST control)"
same,binding signal,[12],"1.59 fold enrichment (6-mer frequency, TF over GST control)"
same,binding signal,[13],"1.36 fold enrichment (6-mer frequency, TF over GST control)"
same,binding signal,[14],"1.44 fold enrichment (6-mer frequency, TF over GST control)"
same,binding signal,[15],"1.38 fold enrichment (6-mer frequency, TF over GST control)"
same,binding signal,[16],"1.34 fold enrichment (6-mer frequency, TF over GST control)"
same,binding signal,[17],"1.39 fold enrichment (6-mer frequency, TF over GST control)"
same,binding signal,[18],"1.35 fold enrichment (6-mer frequency, TF over GST control)"
same,binding signal,[19],"1.3 fold enrichment (6-mer frequency, TF over GST control)"
